Assay outcomes as filed in PubChem.
PTHR1 ag = agonists of human PTHR1 parathyroid hormone receptor. HEK293 GP2 PTHR1 cells, GloSensor cAMP luminescence, 1 h. Potency, µM (doses to about 115 µM), usual class: activators. 410,000 compounds, 0.075% hits. AID 743266; note: nearly all actives have a fitted effect of over 55% in size
Target sequence (Q03431 whole entry, looked up): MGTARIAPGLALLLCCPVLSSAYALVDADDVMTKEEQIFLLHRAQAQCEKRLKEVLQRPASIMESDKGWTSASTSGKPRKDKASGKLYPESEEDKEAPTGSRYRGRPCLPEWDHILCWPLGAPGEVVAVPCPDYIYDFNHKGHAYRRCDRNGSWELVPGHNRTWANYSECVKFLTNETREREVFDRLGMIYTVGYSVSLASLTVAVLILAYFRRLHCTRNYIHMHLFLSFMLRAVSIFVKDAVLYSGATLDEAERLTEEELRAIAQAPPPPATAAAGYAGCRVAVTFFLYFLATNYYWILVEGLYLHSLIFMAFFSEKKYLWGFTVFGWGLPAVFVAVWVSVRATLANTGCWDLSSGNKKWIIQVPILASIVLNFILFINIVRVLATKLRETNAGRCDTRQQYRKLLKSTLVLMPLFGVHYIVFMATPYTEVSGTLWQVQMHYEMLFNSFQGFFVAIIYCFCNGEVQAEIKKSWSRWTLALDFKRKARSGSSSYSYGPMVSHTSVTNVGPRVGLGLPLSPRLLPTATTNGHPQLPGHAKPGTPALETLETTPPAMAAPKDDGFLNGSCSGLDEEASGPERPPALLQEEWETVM
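HEK-293-derived GP2 cells expressing PTHR1 and a GloSensor cAMP reporter, 3,000/well, plated overnight, given luciferin plus IBMX (each 0.5 mM as added) for 1 h at 37 °C, then compound for 1 h at 37 °C. Luminescence was read after 15 min at room temperature.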
HEK293 tox = cytotoxic in the GLP-1 receptor inverse agonist counter-screen; Potency, µM (doses to about 38.3 µM), hits mostly inhibitors; HEK293 cAMP-luciferase reporter cells, luminescence, 24 h; 410,000 compounds, 0.13% hits; AID 624418;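 note: loss of luciferase light is scored as toxicity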
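Luminescence readout: signal drop marks cytotoxicity. Plated cells grew 12 h at 37 °C, 5% CO2, received 23 nL compound for 24 h, then got luciferase reagent, read after 12 min at RT.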
GLP1R inv ag = GLP-1 receptor (human) inverse agonism; HEK293 GLP-1R CRE-luciferase, luminescence, 24 h; GLP-1R form is constitutively active; 410,000 compounds, 1.6% hits; AID 624417; Potency, µM (titrated, usually from 38.3 µM), hits mostly inhibitors; note: nearly all actives have a fitted effect of over 55% in size
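Using stably transfected HEK293 (constitutively active GLP-1R, cAMP-luciferase reporter), compounds were incubated 24 hr and luciferase measured by luminescence.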
GLP-1R agonist = agonists of human GLP-1 receptor; P43220; HEK293 GLP-1R CRE-luciferase, luminescence, 4-6 h; cells express a hypersensitive GLP-1R form; Potency, µM (titrated, usually from 45.6 µM), usual class: activators; 380,000 compounds, 0.007% hits
Each line names hits and unclear results; the compound was inactive in the other large screens. Most compounds without a hit are left out; they make up all but 1.7% or so of the library. Calls come from the whole dose curve; as a rule, active = well fitted curve in the direction sought with a large enough effect; inconclusive = small, poorly fitted or top-dose-only effect, or another doubt; inactive = no such curve, though single readings can be large; an effect the other way counts as inactive or inconclusive.

CCN(C(=O)c1nn(-c2ccc(C)cc2)c(=O)c2c1c1ccccc1n2C)c1ccc(F)cc1	none (no result: GLP-1R agonist)
CCc1ccc(NC(=O)C(C)Oc2nnc(-c3cccs3)c(-c3cccs3)n2)cc1 (stereo unspecified)	GLP1R inv ag 10µM
Cc1nnc2c(N3CCN(c4ccccc4F)CC3)nc3ccc(C(=O)c4ccccc4)cc3n12	none (no result: GLP-1R agonist)
CN1CCN(c2ccccc2NC(=O)c2ccc(-c3ccc(Cl)c(Cl)c3)o2)CC1	none
Cc1ccc2nc(N3CCN(c4ccccc4F)CC3)c3nnnn3c2c1	none (no result: GLP-1R agonist)
O=C(Cn1ncc2c3ccccc3n(Cc3cccc(Cl)c3)c2c1=O)NC1CCCCCC1	GLP1R inv ag inconclusive (no result: GLP-1R agonist)
OCC1(Cc2ccc(Cl)cc2)CCN(Cc2ccc(F)c(F)c2)CC1	GLP1R inv ag 7.9µM
O=C(c1ccc(=O)[nH]c1)N1CCN(S(=O)(=O)c2cc(C(F)(F)F)ccc2Cl)CC1	none
CN(C(=O)COC(=O)c1ccccc1Nc1ccccc1)c1c(N)n(Cc2ccccc2)c(=O)[nH]c1=O	GLP1R inv ag inconclusive
O=C(CSc1ccc2c(c1)OCCO2)NCCc1ccc(Cl)cc1Cl	GLP1R inv ag 11µM
CCn1c(C)c(C)c2cc(C(=O)N3CCc4ccccc4C3)ccc21	GLP1R inv ag 8.9µM
COc1ccc(-c2cn3nc(C)c(C)nc3n2)cc1OC	none
Cc1cccc(CNC(=O)c2oc3c(c2C)-c2nn(Cc4cccc(Cl)c4)cc2CC3)c1	GLP1R inv ag inconclusive (no result: GLP-1R agonist)
O=C(NCCn1cc(SCc2ccccc2)c2ccccc21)c1ccccc1F	GLP1R inv ag 10µM
O=C(NNc1cc(C(F)(F)F)ccc1Cl)c1ccc(=O)[nH]c1	GLP1R inv ag 3.5µM
CC(C(=O)Nc1ccccc1-c1ccccc1)N1CCCCC1 (stereo unspecified)	GLP1R inv ag 10µM
O=C1CCC(/C=C/c2ccccc2)=NN1Cc1ccccc1Cl	GLP1R inv ag 10µM
CC(C)CN(CC(C)C)C(=S)NC1CCCCC1	HEK293 tox 10µM, GLP1R inv ag inconclusive
Cc1cccc(C)c1NC(=O)CCCSc1nnc(-c2ccc(Cl)cc2)n1-c1ccccc1	GLP1R inv ag 5.62µM
COc1ccc(-n2ccnc(NCc3cccs3)c2=O)cc1	none (no result: GLP-1R agonist)
CCN(CC)CC#CCC(O)(c1ccccc1)c1ccc(Br)cc1 (stereo unspecified)	GLP1R inv ag 10µM
CC(=O)c1c(C)oc2c1cc(NS(=O)(=O)c1ccc(C(C)(C)C)cc1)c1ccccc12	GLP1R inv ag 11.2µM (no result: GLP-1R agonist)
CCOCCCNC(=S)NNC(=O)CCn1nc(C)c(Br)c1C	HEK293 tox inconclusive, GLP1R inv ag 5.6µM
CN(C(=O)CSc1nncn2c1cc1occc12)c1ccccc1	none (no result: GLP-1R agonist)
N#Cc1cccc(NC(=O)c2cc3c(s2)-c2ccc(Cl)cc2SC3)c1	none (no result: GLP-1R agonist)
CCOC(=O)c1ccc(N2CCN(c3ccccc3F)CC2)c(NC(=O)Nc2ccccc2)c1	GLP1R inv ag 2.51µM
CC(C)(c1ccccc1)c1ccc(OCC(O)CNC2CCN(Cc3ccccc3)CC2)cc1 (stereo unspecified)	HEK293 tox inconclusive, GLP1R inv ag 1.78µM
CC1=C(C(=O)Nc2ccc(Cl)cc2)C(c2ccccc2C)n2ncc(C(=O)Nc3ccc(C)cc3)c2N1 (stereo unspecified)	GLP1R inv ag 2.8µM (no result: GLP-1R agonist)
O=C(CSc1ccc2c(c1)OCCO2)Nc1ncc(Cl)cc1Cl	none
CC(=O)N1/C(=C/c2ccc(N(C)C)cc2)C(=O)c2ccccc21	HEK293 tox inconclusive, GLP1R inv ag 10µM
Oc1ccc(C[C@@H]2CNC(=S)N2CCc2cc(C(F)(F)F)cc(C(F)(F)F)c2)cc1	GLP1R inv ag inconclusive
O=C(Nc1cccc(Cl)c1)Nc1csc([N+](=O)[O-])c1	HEK293 tox inconclusive, GLP1R inv ag 6.3µM
Cc1ccc(Cl)cc1NC(=O)CN1C(=O)CSc2ccc(S(=O)(=O)N3CCCC3)cc21	none (no result: GLP-1R agonist)
FC(F)(F)c1cc(CCN2C(=S)NC[C@@H]2Cc2ccccc2)cc(C(F)(F)F)c1	HEK293 tox inconclusive, GLP1R inv ag 7.94µM
CCOC(=O)c1cc(-c2ccccc2)n(CCCC(=O)Nc2ccc(C(C)C)cc2)c1C	GLP1R inv ag inconclusive (no result: GLP-1R agonist)
COc1ccccc1C(=O)OCC(=O)NC12CC3CC(CC(C3)C1)C2	GLP1R inv ag 10µM
O=C(NCCCCc1ccccc1)c1ccccc1Cl	GLP1R inv ag 5.01µM
CCSC1=C(C#N)C(c2ccc(F)cc2)CC(=O)N1 (stereo unspecified)	none
COc1cccc(NC(=O)Cn2c(=O)n(-c3ccc(C)cc3)c(=O)c3ccc(C(=O)NCc4ccco4)cc32)c1	HEK293 tox inconclusive, GLP1R inv ag inconclusive (no result: GLP-1R agonist)
O=C(CO)NCCCOc1cccc(CN2CCCCC2)c1	none (no result: PTHR1 ag, HEK293 tox, GLP1R inv ag)
CCC(=O)N1CCc2cc(S(=O)(=O)CCC(=O)Nc3ccc(Cl)c(C(F)(F)F)c3)ccc21	none
Cn1cc(CN(C(=O)Nc2ccccc2)C2CCCCC2)c2ccccc21	HEK293 tox inconclusive, GLP1R inv ag 10µM
CCOc1ccc(-n2c(SCc3ccc(C(=O)OC)o3)nc3c([nH]c4ccccc43)c2=O)cc1	none
CCCCn1c(NC(=O)c2ccccc2Cl)c(C#N)c2nc3ccccc3nc21	GLP1R inv ag 5.62µM
O=C(NCCCCNC(=O)c1ccccc1Cl)c1ccccc1Cl	none
COc1cc(Cn2c3ccc(NC(=O)CCc4cccnc4)cc3c(=O)n2C)ccc1F	none
O[C@H]1CN(Cc2cccs2)[C@@H](c2ccccc2)C[C@@H]1n1cc(-c2ccc(F)cc2)nn1	GLP1R inv ag 10µM
Cc1c(C(=O)N(C)C2CCCCC2)sc2ncnc(N3CCN(c4ccccc4F)CC3)c12	GLP1R inv ag 13µM
Cc1ccccc1-n1c(C)nnc1SCC(=O)NC1CCCc2ccccc21 (stereo unspecified)	none
CCOCCn1ccc2c(OCC(=O)Nc3cc(C(F)(F)F)ccc3Cl)cccc2c1=O	none (no result: GLP-1R agonist)
CCCn1c(=N)n(CC(=O)c2cccs2)c2ccccc21	PTHR1 ag inconclusive, HEK293 tox inconclusive
CCNC(=O)C1(C)CCCN(Cc2ccc(Oc3ccccc3)cc2)C1 (stereo unspecified)	GLP1R inv ag 10µM
Cc1ccc(N2C(=O)N(CC(=O)Nc3c(C)cc(C)cc3Cl)C(=O)C2C)cc1 (stereo unspecified)	GLP1R inv ag 10µM
N#CCC(=O)N/N=C/c1cn(Cc2ccc(Cl)c(Cl)c2)c2ccccc12	HEK293 tox inconclusive, GLP1R inv ag 1.26µM
COC(=O)CN1CCN(C(c2ccccc2)c2ccccc2)CC1	none
